What was measured:
Test in all cases: log2 ratio of Biotin-Ahx-Ub-VS probe labelling (fragment/DMSO); higher = less target engagement (more negative = stronger competition), active = hit call of the paper (q ≤ 0.05, log2 ratio ≤ -1)
Details in all cases: compound concentration: 200 uM; treatment time: 3 h
USP42 = target: T1, USP42 (UniProt Q9H9J4)
T1 sequence (whole entry): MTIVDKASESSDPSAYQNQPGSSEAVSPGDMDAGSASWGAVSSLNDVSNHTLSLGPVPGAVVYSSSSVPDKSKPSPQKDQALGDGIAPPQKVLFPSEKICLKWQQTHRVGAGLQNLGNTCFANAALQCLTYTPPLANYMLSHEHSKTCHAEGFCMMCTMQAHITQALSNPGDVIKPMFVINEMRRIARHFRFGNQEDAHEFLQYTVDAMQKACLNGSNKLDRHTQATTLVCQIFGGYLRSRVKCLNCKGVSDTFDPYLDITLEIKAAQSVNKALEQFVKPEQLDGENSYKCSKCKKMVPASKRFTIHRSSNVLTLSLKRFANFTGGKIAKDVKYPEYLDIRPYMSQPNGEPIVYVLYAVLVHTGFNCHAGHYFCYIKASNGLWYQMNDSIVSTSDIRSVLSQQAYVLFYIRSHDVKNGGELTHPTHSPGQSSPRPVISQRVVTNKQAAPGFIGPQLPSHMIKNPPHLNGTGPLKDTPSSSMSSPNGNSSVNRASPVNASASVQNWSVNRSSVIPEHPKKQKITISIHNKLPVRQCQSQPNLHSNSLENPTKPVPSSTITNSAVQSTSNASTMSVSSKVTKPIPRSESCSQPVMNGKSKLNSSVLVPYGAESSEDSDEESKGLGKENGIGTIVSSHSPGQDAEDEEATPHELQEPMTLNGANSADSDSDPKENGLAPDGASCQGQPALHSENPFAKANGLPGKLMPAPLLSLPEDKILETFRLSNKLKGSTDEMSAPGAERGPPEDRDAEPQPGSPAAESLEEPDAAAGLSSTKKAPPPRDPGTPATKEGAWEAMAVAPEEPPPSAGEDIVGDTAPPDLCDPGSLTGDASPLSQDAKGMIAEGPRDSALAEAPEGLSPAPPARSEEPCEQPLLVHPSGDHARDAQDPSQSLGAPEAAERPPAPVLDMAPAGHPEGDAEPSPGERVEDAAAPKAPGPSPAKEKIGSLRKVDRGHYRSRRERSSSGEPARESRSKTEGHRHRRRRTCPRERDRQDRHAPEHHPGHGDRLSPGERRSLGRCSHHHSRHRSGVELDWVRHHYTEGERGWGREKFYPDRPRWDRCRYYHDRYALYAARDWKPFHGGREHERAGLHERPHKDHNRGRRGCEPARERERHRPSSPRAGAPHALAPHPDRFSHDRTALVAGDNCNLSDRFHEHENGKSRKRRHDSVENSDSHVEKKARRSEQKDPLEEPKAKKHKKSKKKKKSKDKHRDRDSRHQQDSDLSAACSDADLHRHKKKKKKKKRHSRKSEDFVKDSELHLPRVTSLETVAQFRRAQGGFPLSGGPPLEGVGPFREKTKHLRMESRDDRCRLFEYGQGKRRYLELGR
Method in brief: (§1)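 Triplicate samples of HEK293T lysate, 495 µg each, received fragment at 200 µM or vehicle for 3 h, followed by Biotin-Ahx-Ub-VS (0.5 µM final) for 1 h. After NeutrAvidin enrichment of labelled DUBs and LysC/trypsin digestion, peptides were run by diaPASEF LC-MS/MS. The values are average log2 fragment/vehicle ratios from global-median-normalised Spectronaut label-free quantities, tested by unpaired t-test on proteins having ≥2 unique peptides.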

USP46 = USP46 (UniProt P62068)
Method in brief: as §1

USP47 = target: T2, USP47 (UniProt Q96K76)
T2 sequence (whole entry): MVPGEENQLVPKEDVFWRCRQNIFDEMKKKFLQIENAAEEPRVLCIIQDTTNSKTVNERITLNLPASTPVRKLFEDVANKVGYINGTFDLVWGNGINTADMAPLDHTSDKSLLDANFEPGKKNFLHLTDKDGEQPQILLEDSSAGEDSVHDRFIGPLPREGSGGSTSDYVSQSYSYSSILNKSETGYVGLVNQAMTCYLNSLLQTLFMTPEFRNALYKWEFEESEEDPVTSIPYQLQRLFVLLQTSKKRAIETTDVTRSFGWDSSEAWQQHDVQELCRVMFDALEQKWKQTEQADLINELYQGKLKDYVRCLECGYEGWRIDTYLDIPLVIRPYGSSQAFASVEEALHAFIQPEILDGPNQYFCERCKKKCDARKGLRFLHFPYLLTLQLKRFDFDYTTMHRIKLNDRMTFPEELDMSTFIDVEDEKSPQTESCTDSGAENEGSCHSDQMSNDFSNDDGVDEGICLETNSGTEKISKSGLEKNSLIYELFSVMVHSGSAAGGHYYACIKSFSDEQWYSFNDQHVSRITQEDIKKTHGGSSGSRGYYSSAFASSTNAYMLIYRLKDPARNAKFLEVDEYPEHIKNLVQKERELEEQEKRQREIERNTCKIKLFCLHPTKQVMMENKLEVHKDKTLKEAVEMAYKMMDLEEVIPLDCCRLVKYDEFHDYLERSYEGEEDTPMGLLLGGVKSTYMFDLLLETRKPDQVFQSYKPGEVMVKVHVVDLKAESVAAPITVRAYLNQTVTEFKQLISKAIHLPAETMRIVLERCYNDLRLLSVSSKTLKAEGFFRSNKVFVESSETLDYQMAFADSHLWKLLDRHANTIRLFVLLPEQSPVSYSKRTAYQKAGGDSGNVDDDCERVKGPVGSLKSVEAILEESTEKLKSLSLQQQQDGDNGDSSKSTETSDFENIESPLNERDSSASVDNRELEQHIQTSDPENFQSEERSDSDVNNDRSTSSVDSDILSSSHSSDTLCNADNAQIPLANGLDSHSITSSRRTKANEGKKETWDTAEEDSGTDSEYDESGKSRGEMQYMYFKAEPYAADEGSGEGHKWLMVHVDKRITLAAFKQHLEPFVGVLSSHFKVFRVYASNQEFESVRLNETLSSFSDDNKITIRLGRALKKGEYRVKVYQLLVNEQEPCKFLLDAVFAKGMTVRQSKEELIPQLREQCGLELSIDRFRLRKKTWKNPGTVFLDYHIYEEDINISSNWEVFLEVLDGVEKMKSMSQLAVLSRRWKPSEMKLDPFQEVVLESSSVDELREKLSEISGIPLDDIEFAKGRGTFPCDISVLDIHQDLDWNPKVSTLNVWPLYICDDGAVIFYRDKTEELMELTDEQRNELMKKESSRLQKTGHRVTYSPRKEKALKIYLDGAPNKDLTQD
Method in brief: as §1

USP48 = target: T3, USP48 (UniProt Q86UV5)
T3 sequence (whole entry): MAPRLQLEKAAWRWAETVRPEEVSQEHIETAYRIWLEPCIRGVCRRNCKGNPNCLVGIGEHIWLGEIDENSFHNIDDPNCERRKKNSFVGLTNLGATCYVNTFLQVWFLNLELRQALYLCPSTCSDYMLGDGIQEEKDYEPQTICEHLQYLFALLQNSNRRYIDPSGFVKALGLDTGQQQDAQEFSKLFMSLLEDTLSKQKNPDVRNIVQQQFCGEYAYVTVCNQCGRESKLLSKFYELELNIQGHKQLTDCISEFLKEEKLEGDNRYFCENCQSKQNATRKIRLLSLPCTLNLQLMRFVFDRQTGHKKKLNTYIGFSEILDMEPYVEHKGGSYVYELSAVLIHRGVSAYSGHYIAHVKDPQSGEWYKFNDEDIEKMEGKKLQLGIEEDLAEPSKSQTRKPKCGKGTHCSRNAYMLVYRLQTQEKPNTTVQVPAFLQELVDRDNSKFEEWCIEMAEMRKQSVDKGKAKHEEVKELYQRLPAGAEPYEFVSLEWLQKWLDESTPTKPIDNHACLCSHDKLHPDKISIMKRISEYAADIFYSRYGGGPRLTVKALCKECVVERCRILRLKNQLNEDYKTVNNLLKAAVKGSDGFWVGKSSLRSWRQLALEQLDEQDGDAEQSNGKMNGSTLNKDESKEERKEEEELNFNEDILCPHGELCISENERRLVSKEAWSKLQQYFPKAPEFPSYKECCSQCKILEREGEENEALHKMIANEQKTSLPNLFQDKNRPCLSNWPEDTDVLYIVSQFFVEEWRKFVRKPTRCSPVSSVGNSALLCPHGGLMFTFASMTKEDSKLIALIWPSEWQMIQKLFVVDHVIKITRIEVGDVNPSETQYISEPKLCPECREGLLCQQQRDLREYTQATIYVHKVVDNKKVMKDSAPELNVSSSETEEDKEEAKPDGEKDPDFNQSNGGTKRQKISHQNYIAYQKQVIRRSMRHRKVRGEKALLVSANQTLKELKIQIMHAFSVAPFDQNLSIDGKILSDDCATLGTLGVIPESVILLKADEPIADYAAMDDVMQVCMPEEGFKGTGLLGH
Method in brief: as §1

USP5 = target: T4, USP5 (UniProt P45974)
T4 sequence (whole entry): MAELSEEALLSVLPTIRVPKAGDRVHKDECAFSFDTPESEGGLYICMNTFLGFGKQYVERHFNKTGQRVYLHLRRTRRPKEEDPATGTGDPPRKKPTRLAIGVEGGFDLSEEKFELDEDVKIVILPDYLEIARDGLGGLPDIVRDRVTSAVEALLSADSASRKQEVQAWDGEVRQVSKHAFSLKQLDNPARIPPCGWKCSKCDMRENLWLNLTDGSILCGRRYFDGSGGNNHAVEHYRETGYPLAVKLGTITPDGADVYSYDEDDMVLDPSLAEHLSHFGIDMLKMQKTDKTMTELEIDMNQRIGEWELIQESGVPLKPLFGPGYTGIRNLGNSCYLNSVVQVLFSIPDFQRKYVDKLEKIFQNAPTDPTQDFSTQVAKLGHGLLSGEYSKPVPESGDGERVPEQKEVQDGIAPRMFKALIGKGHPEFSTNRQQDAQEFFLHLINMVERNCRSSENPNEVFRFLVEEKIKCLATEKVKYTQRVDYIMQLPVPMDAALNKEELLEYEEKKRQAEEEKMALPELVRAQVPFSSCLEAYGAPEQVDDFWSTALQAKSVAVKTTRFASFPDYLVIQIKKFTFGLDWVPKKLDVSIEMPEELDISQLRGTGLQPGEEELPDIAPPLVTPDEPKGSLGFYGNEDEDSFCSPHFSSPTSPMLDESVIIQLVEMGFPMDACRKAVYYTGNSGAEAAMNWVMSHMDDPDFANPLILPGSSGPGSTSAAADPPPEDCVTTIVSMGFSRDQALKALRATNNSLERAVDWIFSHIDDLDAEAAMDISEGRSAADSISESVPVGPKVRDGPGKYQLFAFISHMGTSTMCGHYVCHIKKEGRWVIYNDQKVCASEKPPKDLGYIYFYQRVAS
Method in brief: as §1

USP54 = USP54 (UniProt Q70EL1)
Method in brief: as §1

USP7 = USP7 (UniProt Q93009)
Method in brief: as §1

USP8 = target: T5, USP8 (UniProt P40818)
T5 sequence (whole entry): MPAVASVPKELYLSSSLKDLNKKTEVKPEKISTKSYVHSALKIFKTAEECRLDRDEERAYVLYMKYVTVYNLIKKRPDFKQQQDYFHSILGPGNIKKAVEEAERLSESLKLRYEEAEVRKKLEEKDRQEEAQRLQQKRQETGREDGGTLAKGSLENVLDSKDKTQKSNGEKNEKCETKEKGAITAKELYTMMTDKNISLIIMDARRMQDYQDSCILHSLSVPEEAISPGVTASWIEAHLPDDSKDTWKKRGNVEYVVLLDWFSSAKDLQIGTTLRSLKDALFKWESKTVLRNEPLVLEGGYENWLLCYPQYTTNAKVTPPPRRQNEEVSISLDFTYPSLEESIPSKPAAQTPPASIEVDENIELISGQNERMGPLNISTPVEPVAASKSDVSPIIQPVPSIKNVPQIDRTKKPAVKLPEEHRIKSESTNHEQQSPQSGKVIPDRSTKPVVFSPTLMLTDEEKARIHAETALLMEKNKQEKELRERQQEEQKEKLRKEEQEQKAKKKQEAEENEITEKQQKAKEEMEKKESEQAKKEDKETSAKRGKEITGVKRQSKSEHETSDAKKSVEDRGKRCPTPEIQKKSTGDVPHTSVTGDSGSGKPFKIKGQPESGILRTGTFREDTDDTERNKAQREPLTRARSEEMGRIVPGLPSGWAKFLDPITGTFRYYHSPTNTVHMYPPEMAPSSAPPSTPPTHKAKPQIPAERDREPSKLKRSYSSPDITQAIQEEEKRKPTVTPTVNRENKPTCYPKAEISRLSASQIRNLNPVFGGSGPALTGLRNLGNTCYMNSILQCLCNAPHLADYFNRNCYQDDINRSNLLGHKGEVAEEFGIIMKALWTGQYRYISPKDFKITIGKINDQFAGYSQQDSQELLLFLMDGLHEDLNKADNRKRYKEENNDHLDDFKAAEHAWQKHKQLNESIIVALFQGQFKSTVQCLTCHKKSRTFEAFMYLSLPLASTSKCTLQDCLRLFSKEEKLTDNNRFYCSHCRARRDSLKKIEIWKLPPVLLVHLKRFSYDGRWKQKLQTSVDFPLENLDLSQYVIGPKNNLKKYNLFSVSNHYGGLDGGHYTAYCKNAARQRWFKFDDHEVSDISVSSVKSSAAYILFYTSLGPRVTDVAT
Method in brief: as §1

USP9X = USP9X (UniProt Q93008)
Method in brief: as §1

UniProt O00487 = target: UniProt O00487
Method in brief: as §1

Measured: log2 ratio of Biotin-Ahx-Ub-VS probe labelling

Sequence of USP46 (P62068 whole entry): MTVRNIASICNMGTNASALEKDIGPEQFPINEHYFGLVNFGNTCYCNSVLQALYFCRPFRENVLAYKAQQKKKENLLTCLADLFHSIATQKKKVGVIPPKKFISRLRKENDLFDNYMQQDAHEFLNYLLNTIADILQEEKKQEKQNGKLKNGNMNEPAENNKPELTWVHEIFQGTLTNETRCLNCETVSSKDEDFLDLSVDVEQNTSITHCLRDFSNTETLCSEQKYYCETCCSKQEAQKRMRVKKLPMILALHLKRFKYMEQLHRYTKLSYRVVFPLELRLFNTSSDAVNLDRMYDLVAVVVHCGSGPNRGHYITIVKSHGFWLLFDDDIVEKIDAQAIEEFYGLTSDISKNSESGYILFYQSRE
Sequence of USP54 (Q70EL1 whole entry): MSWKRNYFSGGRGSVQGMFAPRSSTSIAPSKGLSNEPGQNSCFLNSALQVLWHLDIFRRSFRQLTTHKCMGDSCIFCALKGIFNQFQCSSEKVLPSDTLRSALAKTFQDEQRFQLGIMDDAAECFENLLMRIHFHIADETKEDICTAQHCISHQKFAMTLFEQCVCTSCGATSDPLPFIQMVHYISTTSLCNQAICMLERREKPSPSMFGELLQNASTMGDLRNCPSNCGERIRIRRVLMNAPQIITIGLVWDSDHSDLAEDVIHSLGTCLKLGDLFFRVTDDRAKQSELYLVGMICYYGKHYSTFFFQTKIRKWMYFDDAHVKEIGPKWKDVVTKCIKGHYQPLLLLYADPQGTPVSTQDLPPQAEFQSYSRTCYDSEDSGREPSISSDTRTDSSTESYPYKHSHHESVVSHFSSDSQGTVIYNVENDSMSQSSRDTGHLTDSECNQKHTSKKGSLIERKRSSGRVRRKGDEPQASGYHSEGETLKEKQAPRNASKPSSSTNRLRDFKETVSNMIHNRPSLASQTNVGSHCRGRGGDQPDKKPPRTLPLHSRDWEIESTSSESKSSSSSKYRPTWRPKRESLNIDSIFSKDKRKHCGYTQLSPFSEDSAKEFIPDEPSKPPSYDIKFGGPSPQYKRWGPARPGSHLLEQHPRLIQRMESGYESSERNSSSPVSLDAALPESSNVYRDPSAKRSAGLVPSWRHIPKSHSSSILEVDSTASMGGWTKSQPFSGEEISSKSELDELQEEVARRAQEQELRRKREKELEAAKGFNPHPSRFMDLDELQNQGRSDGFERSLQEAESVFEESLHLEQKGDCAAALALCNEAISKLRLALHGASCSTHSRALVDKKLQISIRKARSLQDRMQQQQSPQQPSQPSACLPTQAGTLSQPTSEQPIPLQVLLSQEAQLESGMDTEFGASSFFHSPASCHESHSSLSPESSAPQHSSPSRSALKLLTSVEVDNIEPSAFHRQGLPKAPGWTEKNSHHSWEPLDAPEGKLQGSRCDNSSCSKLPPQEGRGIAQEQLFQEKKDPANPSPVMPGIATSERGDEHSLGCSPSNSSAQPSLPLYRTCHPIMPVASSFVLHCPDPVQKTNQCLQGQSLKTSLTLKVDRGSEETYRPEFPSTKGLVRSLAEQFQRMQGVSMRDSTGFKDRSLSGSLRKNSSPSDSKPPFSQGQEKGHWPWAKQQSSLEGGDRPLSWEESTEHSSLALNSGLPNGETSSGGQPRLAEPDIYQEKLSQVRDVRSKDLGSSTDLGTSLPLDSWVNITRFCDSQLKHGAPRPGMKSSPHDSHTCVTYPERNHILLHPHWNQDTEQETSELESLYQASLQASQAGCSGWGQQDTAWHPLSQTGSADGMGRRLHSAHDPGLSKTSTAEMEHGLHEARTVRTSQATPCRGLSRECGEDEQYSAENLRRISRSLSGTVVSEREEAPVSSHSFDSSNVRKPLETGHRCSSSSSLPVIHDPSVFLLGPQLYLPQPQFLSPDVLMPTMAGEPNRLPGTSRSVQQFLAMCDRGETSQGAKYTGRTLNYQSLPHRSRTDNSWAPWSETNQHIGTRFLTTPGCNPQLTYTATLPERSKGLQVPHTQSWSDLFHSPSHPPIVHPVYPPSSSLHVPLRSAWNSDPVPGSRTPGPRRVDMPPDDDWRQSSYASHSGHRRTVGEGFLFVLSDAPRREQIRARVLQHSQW
Sequence of USP7 (Q93009 whole entry, looked up): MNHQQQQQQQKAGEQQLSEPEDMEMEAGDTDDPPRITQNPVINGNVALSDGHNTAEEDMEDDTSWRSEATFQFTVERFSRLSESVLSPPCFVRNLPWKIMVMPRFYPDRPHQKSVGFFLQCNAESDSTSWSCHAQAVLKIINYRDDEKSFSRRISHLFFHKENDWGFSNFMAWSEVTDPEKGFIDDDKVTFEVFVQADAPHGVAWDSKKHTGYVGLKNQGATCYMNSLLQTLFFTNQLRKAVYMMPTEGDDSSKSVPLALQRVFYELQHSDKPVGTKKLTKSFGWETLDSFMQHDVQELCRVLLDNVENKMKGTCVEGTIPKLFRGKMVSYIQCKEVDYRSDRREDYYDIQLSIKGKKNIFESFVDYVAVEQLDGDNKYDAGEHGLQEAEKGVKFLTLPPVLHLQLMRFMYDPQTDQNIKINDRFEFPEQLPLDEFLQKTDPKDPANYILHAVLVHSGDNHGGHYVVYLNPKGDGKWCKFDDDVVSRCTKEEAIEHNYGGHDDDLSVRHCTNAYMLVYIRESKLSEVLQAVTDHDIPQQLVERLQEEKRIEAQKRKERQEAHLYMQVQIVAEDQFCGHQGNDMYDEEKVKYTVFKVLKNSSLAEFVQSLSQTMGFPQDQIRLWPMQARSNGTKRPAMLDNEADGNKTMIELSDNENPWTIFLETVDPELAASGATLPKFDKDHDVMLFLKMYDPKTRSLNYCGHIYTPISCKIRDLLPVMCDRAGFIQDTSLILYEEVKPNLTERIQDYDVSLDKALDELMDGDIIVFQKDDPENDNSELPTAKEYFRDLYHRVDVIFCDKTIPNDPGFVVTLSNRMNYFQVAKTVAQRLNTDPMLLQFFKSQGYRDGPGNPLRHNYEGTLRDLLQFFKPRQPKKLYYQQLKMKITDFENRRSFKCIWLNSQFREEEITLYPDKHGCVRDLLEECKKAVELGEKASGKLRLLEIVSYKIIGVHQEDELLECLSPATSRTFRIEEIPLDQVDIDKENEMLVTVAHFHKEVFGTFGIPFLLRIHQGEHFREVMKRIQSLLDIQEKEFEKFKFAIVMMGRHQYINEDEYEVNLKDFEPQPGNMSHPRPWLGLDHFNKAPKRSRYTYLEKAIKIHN
Sequence of UniProt O00487 (O00487 whole entry): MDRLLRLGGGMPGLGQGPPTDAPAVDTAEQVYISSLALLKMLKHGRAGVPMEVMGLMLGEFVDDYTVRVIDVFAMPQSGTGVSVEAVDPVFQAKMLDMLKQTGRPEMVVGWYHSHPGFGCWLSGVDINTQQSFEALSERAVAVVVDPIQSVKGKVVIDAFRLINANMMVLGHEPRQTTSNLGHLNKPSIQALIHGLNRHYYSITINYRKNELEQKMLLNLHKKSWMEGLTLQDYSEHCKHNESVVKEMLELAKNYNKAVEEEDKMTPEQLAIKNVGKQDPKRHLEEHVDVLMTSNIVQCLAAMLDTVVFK

O=C(CCl)N1CCc2[nH]c3ccccc3c2C1
inactive: USP42 0.132 | USP46 -0.655 | USP47 -0.863 | USP48 -0.532 | USP5 -0.461 | USP54 -0.00488 | USP7 -0.511 | USP8 -0.774 | USP9X -0.846 | UniProt O00487 -0.243
